Compound activity as filed in PubChem BioAssay.
Hits are enriched below; roughly 27% of the tested compounds scored in any of these assays.
sEH act – soluble epoxide hydrolase (human) activation; purified human sEH enzymatic activity, activator screen; P34913; activation, % at 2 µM; 91,000 tested, 0.04% active; in the data active means activation above about 37%
CYP2C19 activ – cytochrome P450 2C19 (human) activation; activation factor at 5 µM; P33261; AID 1025; 96,000 tested, under 10 active; recombinant CYP2C19, luciferin-H EGE luminescence; active compounds read high; 0 = fully inhibited enzyme, 1 = untreated enzyme;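 active means activation factor of at least 2 at 5 µM in the primary screen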
Target sequence (P33261 whole entry, looked up): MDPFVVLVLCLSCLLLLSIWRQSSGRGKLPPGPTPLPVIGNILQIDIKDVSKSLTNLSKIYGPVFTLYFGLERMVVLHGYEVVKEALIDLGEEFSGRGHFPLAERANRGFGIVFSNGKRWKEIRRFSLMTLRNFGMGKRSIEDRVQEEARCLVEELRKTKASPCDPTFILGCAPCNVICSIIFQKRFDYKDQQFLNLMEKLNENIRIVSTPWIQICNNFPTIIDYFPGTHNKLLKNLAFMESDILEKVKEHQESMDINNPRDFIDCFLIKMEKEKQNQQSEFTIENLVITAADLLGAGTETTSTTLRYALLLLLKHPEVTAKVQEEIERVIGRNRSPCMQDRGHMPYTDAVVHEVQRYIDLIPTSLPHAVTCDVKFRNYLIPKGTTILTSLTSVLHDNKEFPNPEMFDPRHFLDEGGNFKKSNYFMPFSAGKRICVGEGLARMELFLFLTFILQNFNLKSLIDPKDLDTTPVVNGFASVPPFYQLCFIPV
CYP2C9 inhib – blocks human cytochrome P450 2C9 | inhibition, % at 5 µM | 96,000 tested, 20% active | CYP2C9 Supersomes, luciferin-H conversion, luminescence | AID 777;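 active means blocking of liver enzyme CYP2C9 beyond about 50% at 5 µM, limit read from the data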
sEH inhibitor – blocks human soluble epoxide hydrolase activity; inhibition, % at 2 µM; recombinant human sEH enzymatic activity assay; 91,000 tested, 0.34% active; P34913; in the data active means inhibition above about 80%
CYP2C9 activ – CYP2C9 (human) activation; P11712; 96,000 tested, 1.4% active; activation factor at 5 µM; AID 1024; recombinant CYP2C9, luciferin-H conversion, luminescence; active compounds read high; factor 1 = untreated enzyme, 0 = blocked;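 active means activation factor of 2 or more for CYP2C9 at a 5 µM dose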
CYP2C19 inhib – inhibitors of human CYP2C19; CYP2C19 Supersomes, luciferin-H EGE luminescence, 30 min; P33261; inhibition, % at 5 µM; 96,000 tested, 21% active;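 active means CYP2C19 inhibition above a set limit at 5 µM in the primary screen, cut at about 50% in these data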
Each line names hits and unclear results; the compound was inactive in the other large screens.

CC(C)(C)N1C(=O)Cc2c1nc(N)c1c(N)nc(N3CCCCC3CO)c(C#N)c21 (stereo not drawn)	CYP2C9 inhib 75
O=C(NCc1ccc2c(c1)OCO2)c1ccncc1	CYP2C19 inhib 68 (no result: sEH act, sEH inhibitor)
O=C(OCC(=O)c1c[nH]c2ccccc12)c1ccco1	none
O=C(CN1CCN(C(=O)c2ccco2)CC1)Nc1cc(C(F)(F)F)ccc1Cl	none
O=C(c1ccccc1)N1CCN(C(=O)N2CCOCC2)CC1	none
Cc1nn(CC(=O)Nc2cccnc2N2CCOCC2)c(=O)c2ccccc12	none (no result: sEH act, sEH inhibitor)
COc1ccc(C(c2sc3nc(C)nn3c2O)N2CCc3ccccc3C2)cc1 (stereo not drawn)	none (no result: sEH act, sEH inhibitor)
O=C(CC(C(=O)N1CCc2ccccc21)n1ccnc1)NCC1CCCO1 (stereo not drawn)	CYP2C9 inhib 65
Cn1c(=O)c2cc(S(=O)(=O)NC(C(=O)Nc3cccc(F)c3)c3ccccc3)ccc2n(C)c1=O (stereo not drawn)	none
CCCCC(=O)Nc1cccc(-c2nc3ncccc3o2)c1	none (no result: sEH act, sEH inhibitor)
CN1CCN(c2nc3c(c(=O)[nH]c(=O)n3C)n2CCSc2ncccn2)CC1	none (no result: sEH act, sEH inhibitor)
CCOC(=O)c1cnc2ccc(OCC)cc2c1N1CCN(c2ccccc2)CC1	CYP2C9 inhib 69.1
CC(=O)N1C(Nc2ccc(Cl)cc2)CCN1c1ccccc1 (stereo not drawn)	none
O=C1Nc2ccc(NS(=O)(=O)c3cccs3)c3cccc1c23	CYP2C9 inhib 89, CYP2C19 inhib 89
C/C(=C(\C#N)C(=O)NCc1ccccc1)N(C)C	none
C/C(=N\NC(=S)NCCc1ccccc1)c1ccc(C)cc1	none (no result: CYP2C19 activ, CYP2C9 inhib, CYP2C9 activ, CYP2C19 inhib)
C1=C(CCNC2=NCCCCC2)CCCC1	none
C/C(Cn1nnc([N+](=O)[O-])n1)=N\NC(=O)c1ccccc1Cl	none
CCC(c1nnnn1CCOC)N1CCN(C(=O)c2ccco2)CC1 (stereo not drawn)	none
CS(=O)(=O)N1CCC(C(=O)NCC2CCCO2)CC1 (stereo not drawn)	none
Cc1cccc(-c2noc(CN(C(=O)CCc3ccccc3)C(C)C)n2)c1	none
COc1cccc(-c2cn3nc(C)c(C)nc3n2)c1	CYP2C19 inhib 83
CCCn1c(-c2cccnc2Cl)nc2cc(Cl)c(Cl)cc21	CYP2C9 inhib 56
CCOC(=O)c1c(C2CCN(C(=O)OCC)CC2)nc2ccccn12	CYP2C9 inhib 72 (no result: sEH act, sEH inhibitor)
O=C(CSC(=S)N1CCOCC1)N1N=CCC1c1ccccc1 (stereo not drawn)	none
COCCN(C(=O)COc1ccccc1)c1nnc(-c2cccnc2)s1	none
CCC(SC1=Nc2ccccc2C2=NC(CC(C)C)C(=O)N12)C(=O)Nc1ccc2c(c1)OCO2 (stereo not drawn)	CYP2C9 inhib 83.8, CYP2C19 inhib 56.9
Cn1c(CSc2nnc(SCc3ccccc3)s2)nc2ccccc21	CYP2C19 inhib 60 (no result: sEH act, sEH inhibitor)
CC(C)Oc1cccc(C(=O)NC(=S)Nc2cccc(C(F)(F)F)c2)c1	none
CC(C)Cn1c(C(C)C)nc([N+](=O)[O-])c1S(=O)(=O)c1ccc(F)cc1	CYP2C19 inhib 66
COc1ccc(CNC(=O)CSCc2cnn(-c3ccccc3)c2-n2cccc2)cc1	CYP2C9 inhib 98, CYP2C19 inhib 96
Cc1ccccc1C1CC(c2ccccc2)Nc2ncnn21 (stereo not drawn)	none
O=C(CN1C(=O)NC2(CCCc3ccccc32)C1=O)N1CCc2ccccc2C1 (stereo not drawn)	CYP2C9 inhib 59.0, CYP2C19 inhib 53.6
CC(=O)c1sc(N)c(C(=O)OC(C)C)c1C	CYP2C19 inhib 79.8
O=c1c(C=Nc2ccc(Oc3ccccc3)cc2)c[nH]n1-c1cccc(Cl)n1	none
CCc1nc2ccccc2c(C(=O)OCC(=O)Nc2ccc(S(=O)(=O)N3CCOCC3)cc2)c1C	CYP2C9 inhib 54.0 (no result: sEH act, sEH inhibitor)
C=CCOC(=O)C1=C(C)Nc2nnnn2C1c1cc(OC)ccc1OC (stereo not drawn)	CYP2C9 inhib 51.0, CYP2C19 inhib 71.3 (no result: sEH act, sEH inhibitor)
O=C(CCCCCN1C(=O)c2ccccc2C1=O)NCc1ccccn1	none
COc1ccc(NC(=O)C(C)N2c3cccc4cccc(c34)S2(=O)=O)cc1OC (stereo not drawn)	none (no result: CYP2C19 activ, CYP2C9 inhib, CYP2C9 activ, CYP2C19 inhib)
COc1ccc(-c2cn(/N=C/c3ccc(Cl)cc3Cl)c(N)n2)cc1	CYP2C9 inhib 72, CYP2C19 inhib 74
C=CCN1C(=O)C(CC(=O)Nc2ccc(OC)cc2)N(Cc2ccco2)C1=S (stereo not drawn)	CYP2C19 inhib 96
Cc1oc(C(C)(C)C)cc1C(=O)Nc1cccc(C(=O)O)c1	CYP2C9 inhib 60
Brc1ccc2nc(CSc3ncn[nH]3)cn2c1	CYP2C19 inhib 52
COc1ccc(NC(=O)/C(=C\c2cc(OC)c(OC)cc2[N+](=O)[O-])NC(=O)c2ccccc2)cc1	none
O=C(COC(=O)Cc1ccc(S(=O)(=O)N2CCOCC2)s1)NCc1ccccc1	none
O=S(=O)(CCSc1nc2ccccc2o1)c1nc2ccccc2s1	CYP2C9 inhib 89.3, CYP2C19 inhib 81.5
Cc1ccc(CSc2nnc(-c3ccc4c(c3)OCO4)o2)cc1	none
CCn1nccc1C(=O)Nc1ccc(Cl)cn1	CYP2C19 inhib 59
CC1(C)CC(=O)c2c(n(-c3cccc4ccccc34)ccc2=O)C1	none
CC(C)CC(=O)N1CCN(S(C)(=O)=O)CC1	none
CC(C)Oc1ccc(/C=N/NC(=O)C2CCCN2S(=O)(=O)c2ccc(Cl)cc2)cc1 (stereo not drawn)	none
Cc1nnc(NC(=O)COc2ccc3c(C)cc(=O)oc3c2)s1	CYP2C9 inhib 73.4
Cc1ccc(-c2noc(CCC(=O)Nc3ccc(C)cn3)n2)cc1	none
COc1ccc2c(c1)C=C(C(=O)NCc1ccc(Cl)cc1)CO2	CYP2C9 inhib 62, CYP2C19 inhib 53
Cc1cc(NC(=O)COC(=O)[C@H](C)NC(=O)c2ccccc2)no1	none
COC(=O)CN(c1nc(C)cc(OC)n1)S(=O)(=O)c1ccc(C)cc1	none (no result: sEH act, sEH inhibitor)
CCOC(=O)Cn1nnnc1C(CC)N(Cc1ccccc1)Cc1cc2cc(C)ccc2[nH]c1=O (stereo not drawn)	CYP2C9 inhib 54, CYP2C19 inhib 58
COCc1c(C(=O)OCC(=O)N2c3ccccc3NC(=O)C2(C)C)oc2ccccc12	none
CCn1cc(Br)c(C(=O)NN)n1	none
CCOC(=O)N1CCN(C(=O)CSCc2nc(-c3ccccc3C)oc2C)CC1	CYP2C19 inhib 58.9
CCCCC(=O)NC1=NC(=O)C(C)(C)S1	none
O=C(CCCn1nnc(-c2cccnc2)n1)c1ccc(F)cc1	CYP2C9 inhib 52.7, CYP2C19 inhib 75.6 (no result: sEH act, sEH inhibitor)
